D2 PAM-1 – positive allosteric modulators of human D2 dopamine receptor; P14416; HEK293 T-REx D2, calcium flux, EC20 dopamine potentiation; potentiation, % at 10 µM; actives 0.34% (n = 340,000); AID 485347;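 active = potentiation over 3 SD above the plate norm, cut at about 30% in these data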; note: 0% is about no effect
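Potentiation of an EC20 dopamine calcium response is measured in a force-coupled, tetracycline-inducible Hek293 Trex D2 line. Compound-only kinetic reads over 180 s flag agonists before dopamine addition.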
D2 antagonist – D2 dopamine receptor (human) antagonism; HEK293 TREx D2 cells, calcium flux, dopamine EC80; inhibition, % at 10 µM; actives 2% (n = 340,000); P14416; in the data active = inhibition above about 30%; inactive = below that, where a call was filed; note: 0% is about no effect
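Dopamine at EC80 is the agonist stimulus; test compounds precede it by 180 s. Calcium flux read kinetically in a force-coupled, inducible HEK293 T-REx D2 cell line.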
D2 ag-1 – activates the human D2 dopamine receptor. P14416. HEK293 T-REx D2 cells, calcium flux agonist mode. activation, % at 2 µM. actives 0.53% (n = 340,000). AID 485358;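 active = activation over 3 SD above normal in the single-dose calcium agonist read, cut at about 30% in these data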; note: 0% is about no effect
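Calcium-flux readout, 1 cycle/sec over 180 s following compound pin transfer, in inducible HEK293 Trex D2 cells (force-coupled); dopamine controls included. Positive calcium responses during this window marked compounds as potential agonists.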
D2 PAM-2 – positive allosteric modulators of human D2 dopamine receptor; AID 624464; P14416; potentiation, % (concentration not given with the values); DiscoveRx D2 beta-arrestin cells, luminescence, 90 min; 100% = 57 uM dopamine signal; actives 0.23% (n = 360,000); in the data active = potentiation above about 50%; inconclusive = mostly about 30% to 49%
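PathHunter D2 cells, attached overnight at 37 deg C, received compound in DMSO plus dopamine at EC20 (50 nM final) for 90 min at 37 deg C. Beta-arrestin recruitment was read as luminescence after 1 h with detection reagent at ambient temperature.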
LDHA block – blocks human lactate dehydrogenase A | P00338 | purified LDHA, NADH/diaphorase-resazurin fluorescence; hits give low values | activity change, % (values are at about 110 or 230 µM) | actives 0.15% (n = 480,000) | AID 1347041; in the data active = activity change below about -30%; inconclusive = mostly about -25% to -30%;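 note: plate controls were DMSO wells for no effect and wells without enzyme for full effect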
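Human LDH5 at 2 nM final in Tris HCl pH 7.4 with 0.06 mM NADH and 0.2 mM pyruvate, reacted 5 minutes at room temperature. Remaining NADH coupled via diaphorase/resazurin; resorufin fluorescence read at 0 and 20 minutes, normalized to enzyme-free and DMSO wells.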
D2 ag-2 – agonists of human D2 dopamine receptor (beta-arrestin); P14416; DiscoveRx PathHunter D2 beta-arrestin, luminescence, 90 min; 100% = 57 uM dopamine signal; activation, % (concentration not given with the values); actives 0.084% (n = 360,000); in the data active = activation above about 40%; inconclusive = between about 15% and that limit
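DiscoveRx PathHunter D2 beta-arrestin cells (2,100/well) attached overnight, then compound-stimulated 90 min at 37 C in HBSS/10 mM HEPES/0.1% Tween-20 buffer; beta-galactosidase complementation read by luminescence after 1 h at ambient temperature. Dopamine 57 uM final (EC100) as control.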
D3 ag – confirmation of human D3 dopamine receptor agonists, beta-arrestin | shares compounds with D2 ag-1 | Potency, µM (doses to about 76.9 µM), without a hit: top-dose activation, most hits filed as activators | AID 720506 | actives 4% (n = 2,300) | DiscoveRx D3 beta-arrestin cells, luminescence, 90 min;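 note: potency is the fitted concentration of half-maximal effect; 100% = dopamine control response; nearly all actives have a fitted effect of over 70% in size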
Target sequence (P35462 whole entry, looked up): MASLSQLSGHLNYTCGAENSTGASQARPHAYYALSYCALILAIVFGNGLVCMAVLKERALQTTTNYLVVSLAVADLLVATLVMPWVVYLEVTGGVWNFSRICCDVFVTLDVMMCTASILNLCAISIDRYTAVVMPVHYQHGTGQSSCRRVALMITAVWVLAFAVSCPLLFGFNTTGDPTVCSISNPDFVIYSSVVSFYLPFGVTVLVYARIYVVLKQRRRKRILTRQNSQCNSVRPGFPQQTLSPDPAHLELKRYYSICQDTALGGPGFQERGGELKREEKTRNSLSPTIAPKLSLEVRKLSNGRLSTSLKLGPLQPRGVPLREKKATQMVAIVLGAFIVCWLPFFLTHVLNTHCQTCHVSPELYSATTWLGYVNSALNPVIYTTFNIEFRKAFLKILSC
D2 ag-3 – D2 receptor agonism, beta-arrestin counterscreen; Potency, µM (titrated, usually from 76.9 µM), without a hit: at the highest dose activation, most hits filed as activators; actives 5.9% (n = 2,300); shares compounds with D2 ag-1; DiscoveRx PathHunter D2 beta-arrestin, luminescence, 90 min; response scale: percent relative to full dopamine signal; note: potency is the fitted concentration of half-maximal effect; % of control where 0% means no effect; nearly all actives have a fitted effect of over 70% in size
An asterisk follows results filed as active; u = inconclusive; x = no result given. The list is not random: actives were taken first. Their share in the collection is about 2.1%. Unless noted, calls come from the whole dose curve; as a rule, active = well fitted activation curve with a large enough effect; inconclusive = small, poorly fitted or top-dose-only effect; inactive = flat fitted curve, though single readings scatter.

SMILES | D2 PAM-1 | D2 antagonist | D2 ag-1 | D2 PAM-2 | LDHA block | D2 ag-2 | D3 ag | D2 ag-3
CCCCNC(=S)Nc1cc(C)ccc1F | x | x | x | x | -11 | x | x | x
Brc1ccc(CN2CCN(c3ccccc3)CC2)o1 | -19 | 50* | 72* | -13 | -16 | 9 | 7% | 23%
CC(=O)NC(c1cc(Cl)c2cccnc2c1O)C1CC1 (stereo not drawn) | 3 | -17 | -1 | x | 19 | x | -31% | -6%
Cc1cc(/C=C(\C#N)C(N)=O)c(C)n1-c1ccc(N2CCOCC2)c([N+](=O)[O-])c1 | 5 | 4 | 55* | 16 | -2 | 4 | 21% | 8%
O=C(c1ccco1)N1CCN(Cc2cccc(F)c2)CC1 | -24 | 84* | 88* | 23 | -32* | 60* | u | 20µM*
O=C(C1=C(O)C(=O)N(CCCn2ccnc2)C1c1ccncc1)c1cc2ccccc2o1 (stereo not drawn) | x | x | x | x | 6 | x | x | x
O=C1C(Nc2ccccc2)=C/C(=N/S(=O)(=O)c2cccs2)c2ccccc21 | 7 | 0 | -2 | -2 | 43 | -5 | x | x
COc1ccc(C)cc1NC(=O)c1ccc(CN2CCN(c3ccccc3)CC2)cc1 | -24 | 89* | 80* | 21 | 1 | u | 14% | u
C=CCOc1ccc(Br)cc1CNCC | -28 | 67* | 62* | -8 | 0 | -3 | 9% | u
Clc1ncc(CN2CCN(c3ccccc3)CC2)s1 | -26 | 84* | 75* | 9 | 1 | 48* | u | 5µM*
Cc1cc(=O)n2nc(N3CCC(C(=O)N4CCN(c5ccccc5)CC4)CC3)sc2n1 | -1 | 6 | 20 | -9 | -2 | 5 | u | 26%
CN(C)S(=O)(=O)c1cc(NC(=O)CN2CCN(c3ccccc3F)CC2)ccc1Cl | -11 | 53* | 54* | 5 | -10 | u | u | u
Nc1ccc2[nH]ncc2c1 | -4 | 34* | 18 | 10 | 2 | -1 | u | 11%
COc1ccc(C(CCN2CCN(c3ccccc3)CC2)c2c(OC)cc(OC)c3c(-c4ccccc4)cc(=O)oc23)cc1 (stereo not drawn) | -9 | 79* | 69* | -11 | -3 | 9 | u | u
Cc1noc(C)c1S(=O)(=O)N1CCC(C(=O)NCCC2=CCCCC2)CC1 | -1 | -24 | 0 | -12 | -6 | -3 | x | x
CCOC(=O)NC(=O)CSc1nc(-c2ccc(C)c(C)c2)cn1-c1ccccc1 | 9 | 8 | -1 | 15 | -4 | -1 | 8% | 6%
CCCS(=O)(=O)N1CCC(C(=O)NC2CCCCC2C)CC1 (stereo not drawn) | -1 | 10 | 1 | -23 | -15 | -5 | -15% | -3%
CCOC(=O)c1c(NC(=O)C(C)Sc2cccc[n+]2[O-])sc2c1CCN(Cc1ccccc1)C2 (stereo not drawn) | 14 | -6 | 42* | -16 | -2 | -5 | -3% | -7%
C=CC[n+]1c(-c2ccc(Cl)cc2Cl)csc1Nc1c(C)n(C)n(-c2ccccc2)c1=O | -16 | 49* | 57* | -28 | -3 | -7 | -48% | -10%
CCOc1ccccc1NC(=O)COC(=O)c1ccccc1SCC(=O)N1CCCC1 | 2 | 1 | 0 | 8 | -1 | 6 | x | x
O=[N+]([O-])c1ccccc1OCCN1CCCC1 | -30 | -4 | 1 | -5 | -1 | -5 | x | x
O=C(NS(=O)(=O)Cc1ccccc1)c1cccc(F)c1 | x | x | x | x | 6 | x | x | x
O=c1[nH]c(CN2CCN(S(=O)(=O)/C=C/c3ccccc3)CC2)nc2ccccc12 | -7 | -35 | 0 | 4 | -3 | 0 | x | x
O=C(CN1CCN(C(=O)c2ccco2)CC1)Nc1ccc(Cl)c(S(=O)(=O)N2CCOCC2)c1 | -16 | -1 | 45* | 7 | -2 | -5 | u | 11%
S=C(NCc1cccc(Cl)c1)NCc1cccs1 | x | x | x | x | -5 | x | x | x
SMILES | D2 PAM-1 | D2 antagonist | D2 ag-1 | D2 PAM-2 | LDHA block | D2 ag-2 | D3 ag | D2 ag-3
COc1cccc(/C=C/C(=O)Nc2cccc(CO)c2)c1 | x | x | x | x | -7 | x | x | x
CCCC(C)C(=O)Nc1ncc(S(=O)(=O)c2ccc([N+](=O)[O-])cc2)s1 (stereo not drawn) | 10 | 19 | 23 | 11 | 2 | 14 | u | 24%
CCOc1ccc(CC(=NCCc2ccccc2)C2=C(O)CC(C)(C)CC2=O)cc1OCC | -18 | 0 | 47* | -3 | 1 | 0 | -2% | 6%
N#CNC(=O)c1ccc(-n2cccc2/C=C2\NC(=O)N(CC(=O)Nc3ccc(Cl)cc3)C2=O)cc1 | x | x | x | x | -5 | x | x | x
NC(=O)c1ccc(NC(=O)CN2CCN(c3ccccc3)CC2)cc1 | -22 | 63* | 72* | -15 | -1 | 15 | u | u
CN(C(=O)c1ccccc1C(=O)OCC(=O)c1ccc(F)cc1)c1ccccc1 | -8 | 23 | 0 | -8 | -1 | -3 | -4% | 0%
Oc1ccc(CNCC2COc3ccccc3O2)cc1 (stereo not drawn) | -28 | 185* | 68* | -28 | -12 | 11 | -4% | 19%
CSCCC(NC(=O)c1ccccc1Cl)C(=O)Nc1ccncc1 (stereo not drawn) | 15 | -1 | 1 | -8 | -5 | -3 | 1% | u
CCC(=O)NCC(c1ccc(Cl)cc1)N1CCN(C)CC1 (stereo not drawn) | x | x | x | x | 0 | x | x | x
CC(=O)c1cccc(OC(C)C(=O)C(C#N)C(=O)NC2CC2)c1 (stereo not drawn) | x | x | x | x | 4 | x | x | x
COc1ccc(C2CC(=O)C=C(O)C2)cc1 (stereo not drawn) | -16 | -9 | 53* | -14 | -9 | -1 | -4% | -3%
COc1ccc(CC(C)N2CCN(c3ccccc3)CC2)cc1OC (stereo not drawn) | -13 | 66* | 65* | 2 | 1 | u | 5% | u
CC(c1ccccc1)n1c(-c2cccs2)nc2c(c(=O)c3ccccc3n2C)c1=O (stereo not drawn) | 20 | 9 | 2 | -9 | -4 | -2 | -10% | -5%
O=C(COc1ccc(Br)cc1)Nc1ccc2c(=O)c3ccccc3oc2c1 | x | x | x | x | -10 | x | x | x
COc1cccc(NC(=O)CN(C)C(=O)Cc2ccc3c(c2)OCCO3)c1 | -7 | -4 | 0 | 5 | -1 | 4 | -1% | -3%
Cc1ccc(N=C2NN=C(c3c[nH]c(C(=O)N4CCCC4)c3)CS2)c(C)c1 | x | x | x | x | 5 | x | x | x

Source: PubChem (National Center for Advancing Translational Sciences (NCATS))
